Test results taken from PubChem BioAssay (NCATS).
Inconclusive results are not listed. Calls of active or inactive are those of the source. Calls come from the whole dose curve; as a rule, active = well fitted inhibition curve with a large enough effect; inconclusive = small, poorly fitted or top-dose-only effect; inactive = no such curve, though single readings can be large or run the other way.

Molecular target: Retinaldehyde dehydrogenase 3 (Homo sapiens) (UniProt P47895)
Test: qHTS for Inhibitors of the Aldehyde Dehydrogenase Family (ALDH1A3) Primary screen (AID 2061315);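 for activity change, negative = inhibition: plate controls were DMSO vehicle for no effect and reference inhibitor for full effect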
Conditions: ALDH inhibition qHTS; series mostly up to 56 µM; activity change, negative = inhibition: at the top concentration
Potency is the fitted concentration of half-maximal effect.

SMILES	activity change, negative = inhibition	Potency
CC1(C)CC[C@]2(C(=O)O[C@@H]3O[C@H](CO[C@@H]4O[C@H](CO)[C@@H](O)[C@H](O)[C@H]4O[C@@H]4O[C@H](CO)[C@H](O)[C@H](O)[C@H]4O)[C@@H](O)[C@H](O[C@@H]4O[C@H](CO)[C@@H](O)[C@H](O)[C@H]4O)[C@H]3O)CC[C@]3(C)C(=CCC4[C@@]5(C)CC[C@H](O[C@@H]6OC[C@@H](O)[C@H](O)[C@H]6O)[C@@](C)(C(=O)O)C5CC[C@]43C)[C@@H]2C1 (stereo partly drawn)	11.9% [at 11.2 µM] (inactive)	–
CC(=O)O[C@@H]1[C@H](O[C@@H]2OC[C@](O)(CO)[C@H]2O)[C@@H](O[C@@H]2O[C@@H](C)[C@H](O)[C@@H](O[C@@H]3O[C@H](CO)[C@@H](O)[C@H](O)[C@H]3O)[C@H]2O)[C@H](OC(=O)[C@]23CCC(C)(C)C[C@H]2C2=CCC4[C@@]5(C)C[C@H](O)[C@H](O[C@@H]6O[C@H](C(=O)O)[C@@H](O)[C@H](O)[C@H]6O)[C@@](C)(C(=O)O)C5CC[C@@]4(C)[C@]2(C)CC3)O[C@@H]1C (stereo partly drawn)	-13.4% [at 11.2 µM] (inactive)	–
CC(C)c1cc2c(c(O)c1O[C@@H]1O[C@H](CO)[C@@H](O)[C@H](O)[C@H]1O)CC1(O)CCC(O)C(C)(C)C1CC2 (stereo partly drawn)	-19.7% [at 28 µM] (inactive)	–
CC1OC(OC2C(OC3C(O[C@H]4CC[C@@]5(C)C(CC[C@]6(C)C5C(=O)C=C5C7CC(C)(C)CC(O)[C@]7(C)CC[C@]56C)C4(C)C)OC(C(=O)O)C(O)C3O)OCC(O)C2O)C(O)C(O)C1O (stereo partly drawn)	2.71% [at 16.9 µM] (inactive)	–
CCOC(=O)c1cnn(-c2ccccc2)c1NC(=O)c1cc2nc(-c3ccco3)cc(C(F)(F)Cl)n2n1	-11.8% (inactive)	–
N[C@H]1CN(c2c(F)cc3c(=O)c(C(=O)O)cn(C4C[C@@H]4F)c3c2Cl)CC12CC2 (stereo partly drawn)	24.4% (inactive)	–
C/C=C/C=C/C=C/C(=O)OC1C=C2C(O)OC(=O)[C@]2(O)[C@@]2(C)CCCC(C)(C)[C@H]12 (stereo partly drawn)	2.5% [at 28 µM] (inactive)	–
CCOc1ccc(-c2cc(NC(=O)c3c(F)cccc3F)c(C(=O)O)s2)cc1	1.98% (inactive)	–
O=C(NC1CCC1)c1ccc(C#Cc2cccc(F)c2)nc1	-17.4% (inactive)	–
CC(=O)O[C@@H]1[C@@H](OC(=O)/C=C/c2ccccc2)[C@H](C)O[C@@H](O[C@H]2[C@@H]3C=CO[C@@H](O[C@@H]4O[C@H](CO)[C@@H](O)[C@H](O)[C@H]4O)[C@@H]3[C@@]3(CO)O[C@@H]23)[C@@H]1OC(C)=O	-0.361% [at 16.9 µM] (inactive)	–
COc1ccc(C2OCC3C(c4cc(OC)c5c(c4)OCO5)OCC23)cc1OC (stereo not drawn)	6.13% [at 28 µM] (inactive)	–
C[C@@H]1C[C@H]2O[C@@H]2/C=C\C=C\C(=O)Cc2c(Cl)c(O)cc(O)c2C(=O)O1	-16.6% [at 16.9 µM] (inactive)	–
CC(O)/C=C/C1OC(=O)CC1Nc1ccc(C(=O)O)cc1 (stereo not drawn)	-16.5% (inactive)	–
C[C@@H](c1ccccc1)N(C(N)=NC#N)c1cccc2ncccc12	-0.544% (inactive)	–
C[C@H](NC(c1cccc(C[P+](=O)O)c1)[C@H](C)O)c1ccc(Cl)c(Cl)c1 (stereo partly drawn)	-7.65% (inactive)	–
CC(=O)/C=C/C1(O)C(C)(C)CC(O)CC1(C)O (stereo not drawn)	-9.96% (inactive)	–
COc1c(C)c(OCC(O)C(C)(C)O)cc2c1CNC2=O (stereo not drawn)	6.62% (inactive)	–
C=CCc1ccc(O[C@@H]2O[C@H](CO[C@@H]3O[C@H](CO)[C@@H](O)[C@H](O)[C@H]3O)[C@@H](O)[C@H](O)[C@H]2O)c(O)c1	12.8% [at 28 µM] (inactive)	–
CCOc1ccc(-c2nn3ncccc3c2-c2ccc(S(C)(=O)=O)cc2)cc1	14.8% (inactive)	–
COc1cc2c(cc1O)CC[C@H]1[C@@H]2CC[C@]2(C)[C@H](O)CC[C@@H]12	–	17.8 µM (active)
COc1cc(Cc2cnc(N)nc2N)c(C(C)C)cc1OC	3.47% (inactive)	–
CC(C)=CCc1c(O)cc2oc3cc(C)cc(O)c3c2c1C	-22.6% (inactive)	–
CCC1CC2C(C)=CC3CCCCC3C2(C)C2(OC(=O)C(C)(O)OC2=O)O1 (stereo not drawn)	-4.74% (inactive)	–
CCC(C)C(C(=O)O)N1Cc2c(OCC=C(C)C)c(C)c(OC)c(C(=O)O)c2C1=O (stereo not drawn)	2% [at 28 µM] (inactive)	–
C=C1C(=O)O[C@@H]2/C=C(\C)CC/C=C(\C(=O)O[C@@H]3O[C@H](CO)[C@@H](O)[C@H](O)[C@H]3O)CC[C@@H]12	-14.5% [at 28 µM] (inactive)	–
CCCC(=O)O[C@@H]1[C@@H]2[C@@H](OC(C)=O)[C@]3(C)C(=O)[C@H]4[C@@H](OC(C)=O)C(C)(C)C[C@H]4[C@]3(C)C(=O)[C@@]2(OC(C)=O)C[C@@H]1C	7.39% [at 28 µM] (inactive)	–
C=C(C(=O)O)[C@H]1C[C@]2(C)[C@@H](O)CC[C@]23O[C@H]1C[C@@H]3C	1.33% (inactive)	–
CC(=O)O[C@H]1CC[C@@]2(C)C(CC[C@@H](C)[C@]23Cc2c(O)cc4c(c2O3)CN([C@@H](CCC(=O)O)C(=O)O)C4=O)C1(C)C (stereo partly drawn)	-0.278% [at 28 µM] (inactive)	–
